# Where “and” joins values, the source holds several entries; their conditions need not be identical. Identical values can stand only once. Calls of active or inactive are those of the source. The calls were made as follows: active = hit-call score of the fitted dose curve at least 0.9, where 1 is the maximum; inactive = score below 0.9.
# Experiments:
# [1] = read-out: Plasminogen activator inhibitor-1 (PAI1), SERPINE1 (gene 5054); experiment: BSK_MyoF_PAI1: BioMAP Diversity Plus: MyoF Assay for Plasminogen activator inhibitor-1 (PAI1) Biomarker Activity (AID 2284256); settings: primary human lung fibroblasts;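 as to outcome: PAI-1 protein level measured by ELISA in fibroblast cultures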
# How it was run: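 In this multiplexed primary-cell system, fibroblasts from human lung received compound for 24 h before ELISA detection of PAI-1; overt toxicity was checked by SRB (0.1%, TCA-fixed, 560 nm) in parallel wells.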
# CD69, CD69 (gene 969) = experiment: BSK_IMphg_CD69: BioMAP Diversity Plus: IMphg Assay for CD69 Biomarker Activity (AID 2284257); settings: primary human endothelial cells with macrophages
# How it was run: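 Readout is ELISA for CD69 in primary human venular endothelial cell/macrophage co-culture, taken at 24 h post-dosing. SRB staining of parallel cultures gauged overt cytotoxicity; signal increase versus DMSO defined activity.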
# [2] = read-out: Eotaxin 3, CCL26 (gene 10344); experiment: BSK_BF4T_Eotaxin3: BioMAP Diversity Plus: BF4T Assay for Eotaxin 3 Biomarker Activity (AID 2284258); settings: primary human bronchial epithelial cells with fibroblasts
# How it was run: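 ELISA measurement of Eotaxin-3 after 24 h chemical exposure in a bronchial epithelial/dermal fibroblast co-culture, with DMSO as baseline. Parallel SRB staining (0.1% SRB after 10% TCA fixation, 560 nm) flagged overt cytotoxicity.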
# [3] = read-out: Monocyte Chemoattractant Protein-1 (MCP1), CCL2 (gene 6347); experiment: BSK_BF4T_MCP1: BioMAP Diversity Plus: BF4T Assay for Monocyte Chemoattractant Protein-1 (MCP1) Biomarker Activity (AID 2284259); settings: primary human bronchial epithelial cells with fibroblasts
# Description: BSK_BF4T is a cell-based, multiplexed-readout assay that uses bronchial epithelial cells and dermal fibroblasts, a human vascular primary cell, with measurements taken at 24 hours after chemical dosing in a microplate: 96-well plate.BSK_BF4T_MCP1 is an assay component measured in the BSK_BF4T assay. It measures MCP-1 antibody related to regulation of gene expression using ELISA technology.Data from the assay component BSK_BF4T_MCP1 was analyzed at the endpoint, BSK_BF4T_MCP1, in the positive analysis fitting direction relative to DMSO as the negative control and baseline of activity. Using a type of binding reporter, gain or loss-of-signal activity can be used to understand protein changes. To generalize the intended target to other relatable targets, this assay endpoint is annotated to the 'cytokine' intended target family, where the subfamily is 'chemotactic factor'.
# The levels of cell surface (or secreted, indicated by the prefix "s") biomarker endpoints were measured by ELISA. Overt cytotoxicity to cells in confluent adherent cultures (all systems other than the BT system) was assessed by measuring total protein levels using sulforhodamine B (SRB) staining in parallel cultures at the time of biomarker measurements, indicated as SRB endpoints. For proliferation assays for adherent cell types, individual cell types are cultured at sub-confluence and relative cell numbers quantified by SRB staining at time points optimized for each system (48 h: 3C and CASM3C systems; 72 h: BT and HDF3CGF systems; 96 h: SAg system). SRB was performed by staining cells with 0.1% SRB after fixation with 10% TCA and reading wells at 560 nm.Viability and proliferation of PBMC (T cells) was quantified by Alamar Blue reduction for the SAg and BT systems. For PBMC viability (referred to as PBMC Cytotoxicity within the assay endpoint names), cells were plated (75,000/well in a 96-well plate) and then chemical samples added for 1 h before addition of activators, SEB and TSST-1 (20 ng/mL final concentration each). Cells were incubated for 90 h. Then, Alamar Blue (20 uL/well) (Invitrogen, Cat DAL1100) was added for 6 h, and the plates were read with a fluorescence microplate reader at 546/580 nm (excitation/emission). For PBMC proliferation, cells were plated and activated as above but incubated for only 16 h prior to addition of Alamar Blue. Plates were read after 6 h.
# [4] = read-out: Intercellular Adhesion Molecule 1 (ICAM1), ICAM1 (gene 3383); experiment: BSK_BF4T_ICAM1: BioMAP Diversity Plus: BF4T Assay for Intercellular Adhesion Molecule 1 (ICAM1) Biomarker Activity (AID 2284260); settings: primary human bronchial epithelial cells with fibroblasts
# How it was run: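 ICAM-1 levels measured by ELISA after 24 h chemical treatment of bronchial epithelial cell/dermal fibroblast co-cultures, read against DMSO baseline. Overt cytotoxicity checked in parallel cultures by sulforhodamine B staining.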
# [5] = read-out: Interleukin-8 (IL8), CXCL8 (gene 3576); experiment: BSK_MyoF_IL8: BioMAP Diversity Plus: MyoF Assay for Interleukin-8 (IL8) Biomarker Activity (AID 2284261); settings: primary human lung fibroblasts
# How it was run: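 DMSO-normalised, upward-fitted IL-8 ELISA signal; human lung fibroblasts, 24 h chemical treatment.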
# CD90, THY1 (gene 7070) = experiment: BSK_BF4T_CD90: BioMAP Diversity Plus: BF4T Assay for CD90 Biomarker Activity (AID 2284262); settings: primary human bronchial epithelial cells with fibroblasts
# How it was run: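 CD90 levels by ELISA after 24 h treatment of human bronchial epithelial cell/dermal fibroblast cultures, analysed versus DMSO. Overt cytotoxicity checked in parallel cultures by sulforhodamine B staining.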
# [6] = read-out: Interleukin-8 (IL8), CXCL8 (gene 3576); experiment: BSK_BF4T_IL8: BioMAP Diversity Plus: BF4T Assay for Interleukin-8 (IL8) Biomarker Activity (AID 2284263); settings: primary human bronchial epithelial cells with fibroblasts
# How it was run: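 Human bronchial epithelial cells with dermal fibroblasts co-culture; IL-8 measured by ELISA 24 hours after dosing, fitted vs DMSO. Cytotoxicity tracked in parallel cultures by SRB total-protein staining.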
# [7] = read-out: Interleukin-1 alpha (IL1a), IL1A (gene 3552); experiment: BSK_BF4T_IL1a: BioMAP Diversity Plus: BF4T Assay for Interleukin-1 alpha (IL1a) Biomarker Activity (AID 2284264); settings: primary human bronchial epithelial cells with fibroblasts
# How it was run: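 ELISA read-out of IL-1α from bronchial epithelial cell/dermal fibroblast co-cultures 24 h after compound addition. Increases scored against DMSO negative control. Cytotoxicity monitored by sulforhodamine B staining of parallel cultures.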
# Decorin, DCN (gene 1634) = experiment: BSK_MyoF_Decorin: BioMAP Diversity Plus: MyoF Assay for Decorin Biomarker Activity (AID 2284265); settings: primary human lung fibroblasts
# How it was run: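 In this multiplexed fibroblast system, secreted or surface decorin is detected by ELISA one day after dosing, with increases scored against the DMSO vehicle.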
smiles,measurement,setting,value
O=C(O)C(F)(F)C(F)(F)C(F)(F)C(F)(F)C(F)(F)C(F)(F)C(F)(F)C(F)(F)F,outcome,[1],inactive
same,AC50,"CD69, CD69 (gene 969)",49.9 µM (active) and 48.7 µM (active)
same,AC50,[2],17 µM (active) and 15.5 µM (active)
same,AC50,[3],21.7 µM (active) and 34.2 µM (active)
same,AC50,[4],22.2 µM (active) and 38.1 µM (active)
same,outcome,[5],inactive
same,outcome,"CD90, THY1 (gene 7070)",inactive
same,AC50,[6],48 µM (active) and 48.7 µM (active)
same,AC50,[7],48.7 µM (active) and 52.5 µM (active)
same,outcome,"Decorin, DCN (gene 1634)",inactive
O=S(=O)(O)C(F)(F)C(F)(F)C(F)(F)C(F)(F)F,outcome,[1],inactive
same,outcome,"CD69, CD69 (gene 969)",inactive
same,outcome,[2],inactive
same,outcome,[3],inactive
same,outcome,[4],inactive
same,outcome,[5],inactive
same,outcome,"CD90, THY1 (gene 7070)",inactive
same,outcome,[6],inactive
same,outcome,[7],inactive
same,outcome,"Decorin, DCN (gene 1634)",inactive
Sc1ccccc1,outcome,[1],inactive
same,outcome,[5],inactive
same,outcome,"Decorin, DCN (gene 1634)",inactive
Oc1c(Cl)c(Cl)c(Cl)c(Cl)c1Cl,AC50,[1],7.45 µM (active)
same,AC50,[5],0.595 µM (active)
same,AC50,"Decorin, DCN (gene 1634)",10.2 µM (active)
O=C(O)C(F)(F)C(F)(F)C(F)(F)C(F)(F)C(F)(F)F,outcome,[1],inactive
same,outcome,"CD69, CD69 (gene 969)",inactive
same,outcome,[2],inactive
same,outcome,[3],inactive
same,outcome,[4],inactive
same,outcome,[5],inactive
same,outcome,"CD90, THY1 (gene 7070)",inactive
same,outcome,[6],inactive
same,outcome,[7],inactive
same,outcome,"Decorin, DCN (gene 1634)",inactive
